Laboratory results published in publication PMC11006913.

What was measured:
Experiment in all cases: PBM; 200 nM protein, PBS
Conditions in all cases: dsDNA, one strand shown
HESX1 [1] = target: HESX1 (Homo sapiens, UniProt Q9UBX0 95-180, R165K)
SHOX [2] = target: SHOX (Homo sapiens, UniProt O15266 103-189)
ALX4 [3] = target: ALX4 (Homo sapiens, UniProt Q9H161 200-286)
ALX4 [4] = target: ALX4 (Homo sapiens, UniProt Q9H161 200-286, Q225E)
HESX1 [5] = target: HESX1 (Homo sapiens, UniProt Q9UBX0 95-180)
HESX1 (Homo sapiens, UniProt Q9UBX0 95-180), sequence (Q9UBX0 95-180): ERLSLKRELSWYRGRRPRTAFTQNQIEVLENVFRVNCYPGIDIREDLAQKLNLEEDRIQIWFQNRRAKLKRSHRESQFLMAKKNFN

ALX1 [6] = target: ALX1 (Homo sapiens, UniProt Q15699 118-204, L144V)
ALX1 (Homo sapiens, UniProt Q15699 118-204, L144V), sequence (Q15699 118-204 L144V): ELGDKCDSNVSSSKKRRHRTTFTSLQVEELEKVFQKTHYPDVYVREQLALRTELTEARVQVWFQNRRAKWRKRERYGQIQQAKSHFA

ALX3 [7] = target: ALX3 (Homo sapiens, UniProt O95076 139-225, N203Q)
ALX3 (Homo sapiens, UniProt O95076 139-225, N203Q), sequence (O95076 139-225 N203Q): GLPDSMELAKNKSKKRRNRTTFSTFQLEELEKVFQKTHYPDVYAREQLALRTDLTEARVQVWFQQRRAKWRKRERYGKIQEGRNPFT

SHOX [8] = target: SHOX (Homo sapiens, UniProt O15266 103-189, R173C)
SHOX (Homo sapiens, UniProt O15266 103-189, R173C), sequence (O15266 103-189 R173C): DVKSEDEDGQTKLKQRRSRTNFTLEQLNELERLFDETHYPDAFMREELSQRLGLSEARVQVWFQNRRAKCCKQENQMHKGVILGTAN

ALX1 [9] = target: ALX1 (Homo sapiens, UniProt Q15699 118-204, L144R)
ALX1 (Homo sapiens, UniProt Q15699 118-204, L144R), sequence (Q15699 118-204 L144R): as the sequence (Q15699 118-204 L144V) above, with V27R counted along it

ALX3 [10] = target: ALX3 (Homo sapiens, UniProt O95076 139-225)
ALX3 (Homo sapiens, UniProt O95076 139-225), sequence (O95076 139-225): as the sequence (O95076 139-225 N203Q) above, with Q65N counted along it

PROP1 [11] = target: PROP1 (Homo sapiens, UniProt O75360 56-141)
PROP1 (Homo sapiens, UniProt O75360 56-141), sequence (O75360 56-141): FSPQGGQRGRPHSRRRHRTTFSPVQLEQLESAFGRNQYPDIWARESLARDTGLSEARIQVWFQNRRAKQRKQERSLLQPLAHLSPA

HESX1 [12] = target: HESX1 (Homo sapiens, UniProt Q9UBX0 95-180, R109Q)
HESX1 (Homo sapiens, UniProt Q9UBX0 95-180, R109Q), sequence (Q9UBX0 95-180 R109Q): as the sequence (Q9UBX0 95-180) above, with R15Q counted along it

PROP1 [13] = target: PROP1 (Homo sapiens, UniProt O75360 56-141, R99H)
PROP1 (Homo sapiens, UniProt O75360 56-141, R99H), sequence (O75360 56-141 R99H): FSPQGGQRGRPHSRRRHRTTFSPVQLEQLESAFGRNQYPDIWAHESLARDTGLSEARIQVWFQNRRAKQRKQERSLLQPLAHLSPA

ALX3 [14] = target: ALX3 (Homo sapiens, UniProt O95076 139-225, L168Q)
ALX3 (Homo sapiens, UniProt O95076 139-225, L168Q), sequence (O95076 139-225 L168Q): as the sequence (O95076 139-225 N203Q) above, with L30Q, Q65N counted along it

HESX1 [15] = target: HESX1 (Homo sapiens, UniProt Q9UBX0 95-180, P111T)
HESX1 (Homo sapiens, UniProt Q9UBX0 95-180, P111T), sequence (Q9UBX0 95-180 P111T): as the sequence (Q9UBX0 95-180) above, with P17T counted along it

ALX3 [16] = target: ALX3 (Homo sapiens, UniProt O95076 139-225, L168V)
ALX3 (Homo sapiens, UniProt O95076 139-225, L168V), sequence (O95076 139-225 L168V): as the sequence (O95076 139-225 N203Q) above, with L30V, Q65N counted along it

PROP1 [17] = target: PROP1 (Homo sapiens, UniProt O75360 56-141, F88S)
PROP1 (Homo sapiens, UniProt O75360 56-141, F88S), sequence (O75360 56-141 F88S): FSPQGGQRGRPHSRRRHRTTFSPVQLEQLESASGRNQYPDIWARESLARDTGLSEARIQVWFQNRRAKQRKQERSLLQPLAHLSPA

HESX1 [18] = target: HESX1 (Homo sapiens, UniProt Q9UBX0 95-180, F115L)
HESX1 (Homo sapiens, UniProt Q9UBX0 95-180, F115L), sequence (Q9UBX0 95-180 F115L): as the sequence (Q9UBX0 95-180) above, with F21L counted along it

ALX1 [19] = target: ALX1 (Homo sapiens, UniProt Q15699 118-204)
ALX1 (Homo sapiens, UniProt Q15699 118-204), sequence (Q15699 118-204): as the sequence (Q15699 118-204 L144V) above, with V27L counted along it

ALX3 [20] = target: ALX3 (Homo sapiens, UniProt O95076 139-225, N203S)
ALX3 (Homo sapiens, UniProt O95076 139-225, N203S), sequence (O95076 139-225 N203S): as the sequence (O95076 139-225 N203Q) above, with Q65S counted along it

ALX4 (Homo sapiens, UniProt Q9H161 200-286), sequence (Q9H161 200-286): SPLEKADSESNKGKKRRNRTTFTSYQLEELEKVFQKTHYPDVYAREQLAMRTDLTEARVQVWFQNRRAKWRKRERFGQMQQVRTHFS
SHOX (Homo sapiens, UniProt O15266 103-189), sequence (O15266 103-189): as the sequence (O15266 103-189 R173C) above, with C71R counted along it
ALX4 (Homo sapiens, UniProt Q9H161 200-286, Q225E), sequence (Q9H161 200-286 Q225E): as the sequence (Q9H161 200-286) above, with Q26E counted along it
HESX1 (Homo sapiens, UniProt Q9UBX0 95-180, R165K), sequence (Q9UBX0 95-180 R165K): as the sequence (Q9UBX0 95-180) above, with R71K counted along it

Row | Sequence | binding signal (HESX1 [1]) | binding signal (SHOX [2]) | binding signal (ALX4 [3]) | binding signal (ALX4 [4]) | binding signal (HESX1 [5]) | binding signal (ALX1 [6]) | binding signal (ALX3 [7]) | binding signal (SHOX [8]) | binding signal (ALX1 [9]) | binding signal (ALX3 [10]) | binding signal (PROP1 [11]) | binding signal (HESX1 [12]) | binding signal (PROP1 [13]) | binding signal (ALX3 [14]) | binding signal (HESX1 [15]) | binding signal (ALX3 [16]) | binding signal (PROP1 [17]) | binding signal (HESX1 [18]) | binding signal (ALX1 [19]) | binding signal (ALX3 [20])
1 | CAATTAAC | 13.1 upbm affinity estimate (log intensity, higher = more binding, comparable within an allelic series) | 12.1 upbm affinity estimate (log intensity, higher = more binding, comparable within an allelic series) | 14 upbm affinity estimate (log intensity, higher = more binding, comparable within an allelic series) | 13.5 upbm affinity estimate (log intensity, higher = more binding, comparable within an allelic series) | 13.1 upbm affinity estimate (log intensity, higher = more binding, comparable within an allelic series) | 11.8 upbm affinity estimate (log intensity, higher = more binding, comparable within an allelic series) | 8.37 upbm affinity estimate (log intensity, higher = more binding, comparable within an allelic series) | 9.74 upbm affinity estimate (log intensity, higher = more binding, comparable within an allelic series) | 11.5 upbm affinity estimate (log intensity, higher = more binding, comparable within an allelic series) | 12.7 upbm affinity estimate (log intensity, higher = more binding, comparable within an allelic series) | 11.6 upbm affinity estimate (log intensity, higher = more binding, comparable within an allelic series) | 9.81 upbm affinity estimate (log intensity, higher = more binding, comparable within an allelic series) | 11.8 upbm affinity estimate (log intensity, higher = more binding, comparable within an allelic series) | 10.8 upbm affinity estimate (log intensity, higher = more binding, comparable within an allelic series) | 11.7 upbm affinity estimate (log intensity, higher = more binding, comparable within an allelic series) | 10.3 upbm affinity estimate (log intensity, higher = more binding, comparable within an allelic series) | 7.68 upbm affinity estimate (log intensity, higher = more binding, comparable within an allelic series) | 7.95 upbm affinity estimate (log intensity, higher = more binding, comparable within an allelic series) | 12.5 upbm affinity estimate (log intensity, higher = more binding, comparable within an allelic series) | 8.57 upbm affinity estimate (log intensity, higher = more binding, comparable within an allelic series)
2 | CTAATTGA | 13.2 upbm affinity estimate (log intensity, higher = more binding, comparable within an allelic series) | 12.6 upbm affinity estimate (log intensity, higher = more binding, comparable within an allelic series) | 14.1 upbm affinity estimate (log intensity, higher = more binding, comparable within an allelic series) | 13.5 upbm affinity estimate (log intensity, higher = more binding, comparable within an allelic series) | 13.2 upbm affinity estimate (log intensity, higher = more binding, comparable within an allelic series) | 11.9 upbm affinity estimate (log intensity, higher = more binding, comparable within an allelic series) | 8.21 upbm affinity estimate (log intensity, higher = more binding, comparable within an allelic series) | 9.97 upbm affinity estimate (log intensity, higher = more binding, comparable within an allelic series) | 11.5 upbm affinity estimate (log intensity, higher = more binding, comparable within an allelic series) | 12.7 upbm affinity estimate (log intensity, higher = more binding, comparable within an allelic series) | 11.8 upbm affinity estimate (log intensity, higher = more binding, comparable within an allelic series) | 9.83 upbm affinity estimate (log intensity, higher = more binding, comparable within an allelic series) | 12.1 upbm affinity estimate (log intensity, higher = more binding, comparable within an allelic series) | 10.8 upbm affinity estimate (log intensity, higher = more binding, comparable within an allelic series) | 11.8 upbm affinity estimate (log intensity, higher = more binding, comparable within an allelic series) | 10.2 upbm affinity estimate (log intensity, higher = more binding, comparable within an allelic series) | 7.7 upbm affinity estimate (log intensity, higher = more binding, comparable within an allelic series) | 7.77 upbm affinity estimate (log intensity, higher = more binding, comparable within an allelic series) | 12.8 upbm affinity estimate (log intensity, higher = more binding, comparable within an allelic series) | 8.38 upbm affinity estimate (log intensity, higher = more binding, comparable within an allelic series)
3 | CAATTATC | 13 upbm affinity estimate (log intensity, higher = more binding, comparable within an allelic series) | 11.8 upbm affinity estimate (log intensity, higher = more binding, comparable within an allelic series) | 13.8 upbm affinity estimate (log intensity, higher = more binding, comparable within an allelic series) | 13.2 upbm affinity estimate (log intensity, higher = more binding, comparable within an allelic series) | 13.1 upbm affinity estimate (log intensity, higher = more binding, comparable within an allelic series) | 11.7 upbm affinity estimate (log intensity, higher = more binding, comparable within an allelic series) | 8.4 upbm affinity estimate (log intensity, higher = more binding, comparable within an allelic series) | 9.58 upbm affinity estimate (log intensity, higher = more binding, comparable within an allelic series) | 11.4 upbm affinity estimate (log intensity, higher = more binding, comparable within an allelic series) | 12.5 upbm affinity estimate (log intensity, higher = more binding, comparable within an allelic series) | 11.5 upbm affinity estimate (log intensity, higher = more binding, comparable within an allelic series) | 9.41 upbm affinity estimate (log intensity, higher = more binding, comparable within an allelic series) | 11.7 upbm affinity estimate (log intensity, higher = more binding, comparable within an allelic series) | 10.6 upbm affinity estimate (log intensity, higher = more binding, comparable within an allelic series) | 11.4 upbm affinity estimate (log intensity, higher = more binding, comparable within an allelic series) | 10.1 upbm affinity estimate (log intensity, higher = more binding, comparable within an allelic series) | 7.73 upbm affinity estimate (log intensity, higher = more binding, comparable within an allelic series) | 8 upbm affinity estimate (log intensity, higher = more binding, comparable within an allelic series) | 12.3 upbm affinity estimate (log intensity, higher = more binding, comparable within an allelic series) | 8.56 upbm affinity estimate (log intensity, higher = more binding, comparable within an allelic series)
4 | CCAATTAA | 13.6 upbm affinity estimate (log intensity, higher = more binding, comparable within an allelic series) | 12.7 upbm affinity estimate (log intensity, higher = more binding, comparable within an allelic series) | 14.3 upbm affinity estimate (log intensity, higher = more binding, comparable within an allelic series) | 14.1 upbm affinity estimate (log intensity, higher = more binding, comparable within an allelic series) | 13.5 upbm affinity estimate (log intensity, higher = more binding, comparable within an allelic series) | 12.2 upbm affinity estimate (log intensity, higher = more binding, comparable within an allelic series) | 8.51 upbm affinity estimate (log intensity, higher = more binding, comparable within an allelic series) | 10.3 upbm affinity estimate (log intensity, higher = more binding, comparable within an allelic series) | 11.9 upbm affinity estimate (log intensity, higher = more binding, comparable within an allelic series) | 12.9 upbm affinity estimate (log intensity, higher = more binding, comparable within an allelic series) | 12 upbm affinity estimate (log intensity, higher = more binding, comparable within an allelic series) | 10.8 upbm affinity estimate (log intensity, higher = more binding, comparable within an allelic series) | 12.2 upbm affinity estimate (log intensity, higher = more binding, comparable within an allelic series) | 11.2 upbm affinity estimate (log intensity, higher = more binding, comparable within an allelic series) | 12.2 upbm affinity estimate (log intensity, higher = more binding, comparable within an allelic series) | 10.8 upbm affinity estimate (log intensity, higher = more binding, comparable within an allelic series) | 7.84 upbm affinity estimate (log intensity, higher = more binding, comparable within an allelic series) | 8.43 upbm affinity estimate (log intensity, higher = more binding, comparable within an allelic series) | 12.8 upbm affinity estimate (log intensity, higher = more binding, comparable within an allelic series) | 8.7 upbm affinity estimate (log intensity, higher = more binding, comparable within an allelic series)
5 | TCAATTAA | 13.4 upbm affinity estimate (log intensity, higher = more binding, comparable within an allelic series) | 12.4 upbm affinity estimate (log intensity, higher = more binding, comparable within an allelic series) | 14.1 upbm affinity estimate (log intensity, higher = more binding, comparable within an allelic series) | 13.8 upbm affinity estimate (log intensity, higher = more binding, comparable within an allelic series) | 13.2 upbm affinity estimate (log intensity, higher = more binding, comparable within an allelic series) | 12 upbm affinity estimate (log intensity, higher = more binding, comparable within an allelic series) | 8.44 upbm affinity estimate (log intensity, higher = more binding, comparable within an allelic series) | 9.85 upbm affinity estimate (log intensity, higher = more binding, comparable within an allelic series) | 11.7 upbm affinity estimate (log intensity, higher = more binding, comparable within an allelic series) | 12.7 upbm affinity estimate (log intensity, higher = more binding, comparable within an allelic series) | 11.6 upbm affinity estimate (log intensity, higher = more binding, comparable within an allelic series) | 9.91 upbm affinity estimate (log intensity, higher = more binding, comparable within an allelic series) | 12 upbm affinity estimate (log intensity, higher = more binding, comparable within an allelic series) | 11 upbm affinity estimate (log intensity, higher = more binding, comparable within an allelic series) | 11.9 upbm affinity estimate (log intensity, higher = more binding, comparable within an allelic series) | 10.5 upbm affinity estimate (log intensity, higher = more binding, comparable within an allelic series) | 7.83 upbm affinity estimate (log intensity, higher = more binding, comparable within an allelic series) | 7.87 upbm affinity estimate (log intensity, higher = more binding, comparable within an allelic series) | 12.6 upbm affinity estimate (log intensity, higher = more binding, comparable within an allelic series) | 8.6 upbm affinity estimate (log intensity, higher = more binding, comparable within an allelic series)
6 | GGCAGGCC | 6.38 upbm affinity estimate (log intensity, higher = more binding, comparable within an allelic series) | – | – | – | 6.43 upbm affinity estimate (log intensity, higher = more binding, comparable within an allelic series) | 6.33 upbm affinity estimate (log intensity, higher = more binding, comparable within an allelic series) | – | – | 6.11 upbm affinity estimate (log intensity, higher = more binding, comparable within an allelic series) | – | – | 6.29 upbm affinity estimate (log intensity, higher = more binding, comparable within an allelic series) | – | – | 6.43 upbm affinity estimate (log intensity, higher = more binding, comparable within an allelic series) | – | – | 6.33 upbm affinity estimate (log intensity, higher = more binding, comparable within an allelic series) | 6.33 upbm affinity estimate (log intensity, higher = more binding, comparable within an allelic series) | –
7 | TATTAGAA | 8 upbm affinity estimate (log intensity, higher = more binding, comparable within an allelic series) | – | – | – | 8.34 upbm affinity estimate (log intensity, higher = more binding, comparable within an allelic series) | – | – | – | – | – | – | – | – | – | 7.87 upbm affinity estimate (log intensity, higher = more binding, comparable within an allelic series) | – | – | – | – | –
8 | AATTAATC | 11.9 upbm affinity estimate (log intensity, higher = more binding, comparable within an allelic series) | 11.9 upbm affinity estimate (log intensity, higher = more binding, comparable within an allelic series) | 13.9 upbm affinity estimate (log intensity, higher = more binding, comparable within an allelic series) | 13.2 upbm affinity estimate (log intensity, higher = more binding, comparable within an allelic series) | 12 upbm affinity estimate (log intensity, higher = more binding, comparable within an allelic series) | 11.9 upbm affinity estimate (log intensity, higher = more binding, comparable within an allelic series) | 8.39 upbm affinity estimate (log intensity, higher = more binding, comparable within an allelic series) | 9.4 upbm affinity estimate (log intensity, higher = more binding, comparable within an allelic series) | 11.6 upbm affinity estimate (log intensity, higher = more binding, comparable within an allelic series) | 12.5 upbm affinity estimate (log intensity, higher = more binding, comparable within an allelic series) | 11.2 upbm affinity estimate (log intensity, higher = more binding, comparable within an allelic series) | 9.36 upbm affinity estimate (log intensity, higher = more binding, comparable within an allelic series) | 11.1 upbm affinity estimate (log intensity, higher = more binding, comparable within an allelic series) | 10.6 upbm affinity estimate (log intensity, higher = more binding, comparable within an allelic series) | 10.7 upbm affinity estimate (log intensity, higher = more binding, comparable within an allelic series) | 10.2 upbm affinity estimate (log intensity, higher = more binding, comparable within an allelic series) | 7.81 upbm affinity estimate (log intensity, higher = more binding, comparable within an allelic series) | 7.79 upbm affinity estimate (log intensity, higher = more binding, comparable within an allelic series) | 12.3 upbm affinity estimate (log intensity, higher = more binding, comparable within an allelic series) | 8.52 upbm affinity estimate (log intensity, higher = more binding, comparable within an allelic series)
